Reference: PubChem BioAssay (NCI)
“And” between values parts separate entries of the source, which are not always exact repeats. Equal values may be shown once. About 83,000 compounds went through this panel and 20% of them were active in at least one assay; those are over-represented in the sample as a whole.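 In brief: 96-well plates, 48 h treatment, single concentration, percent growth endpoint.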 The source made the active and inactive calls. The calls were made as follows: active = growth percent below 10; inactive = the rest.

Tests used:
Test in all cases: NCI-60 one-dose screen, 48 h (100 = growth as untreated, 0 = no growth, -100 = all killed)
Settings in all cases: 10 µM unless noted
NCI-H23 lung = test system: NCI-H23 lung
NCI-H226 lung = test system: NCI-H226 lung
NCI-H322M lung = test system: NCI-H322M lung
HOP-62 NSCLC = test system: HOP-62 NSCLC
NCI-H460 lung = test system: NCI-H460 lung
HOP-92 NSCLC = test system: HOP-92 NSCLC
NCI-H522 lung = test system: NCI-H522 lung
A549/ATCC NSCLC = test system: A549/ATCC NSCLC
786-0 renal = test system: 786-0 renal
COLO 205 colon = test system: COLO 205 colon

Structure (SMILES) | growth (NCI-H23 lung) | growth (NCI-H226 lung) | growth (NCI-H322M lung) | growth (HOP-62 NSCLC) | growth (NCI-H460 lung) | growth (HOP-92 NSCLC) | growth (NCI-H522 lung) | growth (A549/ATCC NSCLC) | growth (786-0 renal) | growth (COLO 205 colon)
C[C@@H]1O[C@@H](O[C@H]2[C@@H](OC(=O)[C@]34CCC(C)(C)C[C@H]3C3=CC[C@@H]5[C@@]6(C)C[C@H](O)[C@H](O[C@@H]7O[C@H](CO)[C@@H](O)[C@H](O)[C@H]7O)[C@@](C)(CO)[C@@H]6CC[C@@]5(C)[C@]3(C)C[C@H]4O)OC[C@@H](O)[C@@H]2O)[C@H](O)[C@H](O[C@@H]2OC[C@@H](O)[C@H](O[C@@H]3OC[C@](O)(CO)[C@H]3O[C@@H]3OC[C@@H](O)[C@H](O)[C@H]3O)[C@H]2O)[C@H]1O[C@@H]1OC[C@](O)(CO)[C@H]1O | 48.7% (inactive) | 99.2% (inactive) | 56.4% (inactive) | 74% (inactive) | 110% (inactive) | 103% (inactive) | 29.8% (inactive) | 50.2% (inactive) | 46.9% (inactive) | 2.01% (active)
CCc1c2c(nc3ccc(OCc4ccc(B5OC(C)(C)C(C)(C)O5)cc4)cc13)-c1cc3c(c(=O)n1C2)COC(=O)[C@]3(O)CC | -23.1% (active) | -44% (active) | 6.44% (active) | -4.19% (active) | 1.68% (active) | -9.71% (active) | 3.47% (active) | 10.8% (inactive) | 10.6% (inactive) | 18.8% (inactive)
C=CCNC(=O)Cc1c(-c2ccc(OC)cc2)oc2c(OC)c3c(c(OC)c12)OCO3 | 96.2% (inactive) | 101% (inactive) | 97.9% (inactive) | 105% (inactive) | 102% (inactive) | 114% (inactive) | 92.7% (inactive) | 95.2% (inactive) | 104% (inactive) | 117% (inactive)
CC(=NCc1ccccc1)c1ccc(O)cc1O | 97.5% (inactive) | 101% (inactive) | 103% (inactive) | 101% (inactive) | 107% (inactive) | 76.2% (inactive) | 111% (inactive) | 100% (inactive) | 105% (inactive) | 105% (inactive)
COc1ccc(/C=C2\COc3ccc(O)c(O)c3C2=O)c(OC)c1OC | 38.6% (inactive) | 63.9% (inactive) | 56.2% (inactive) | 17.7% (inactive) | 24.9% (inactive) | 38.9% (inactive) | -45.2% (active) | 43.1% (inactive) | 28% (inactive) | 72.3% (inactive)
C[C@]12CCc3c(ccc4cc(O)ccc34)[C@@H]1C[C@H](O)[C@@H]2O | 94.2% (inactive) | 94.7% (inactive) | 107% (inactive) | 91.7% (inactive) | 97.8% (inactive) | 85.6% (inactive) | 98.1% (inactive) | 106% (inactive) | 111% (inactive) | 109% (inactive)
COc1nc2ccc(C)cc2cc1/C=[N+](\[O-])c1ccccc1 | 93.8% (inactive) | 73.6% (inactive) | 85.1% (inactive) | 81.7% (inactive) | 98.9% (inactive) | 72.5% (inactive) | 84.6% (inactive) | 92.4% (inactive) | 103% (inactive) | 96% (inactive)
O=c1c2c([nH]c3ccccc13)CCCC2 | 100% (inactive) and 68.1% (inactive) | 100% (inactive) | 113% (inactive) and 77.7% (inactive) | 98.5% (inactive) and 40.1% (inactive) | 99.8% (inactive) and 22.8% (inactive) | 83.9% (inactive) and 52.4% (inactive) | 92.4% (inactive) and 37.6% (inactive) | 93.8% (inactive) and 56.3% (inactive) | 107% (inactive) and 74.3% (inactive) | 94.5% (inactive) and 8.36% (active)
CCCc1cc(C(N)=S)ccn1 | 108% (inactive) | 100% (inactive) | 101% (inactive) | 106% (inactive) | 111% (inactive) | 95.1% (inactive) | 93.6% (inactive) | 103% (inactive) | 95.6% (inactive) | 107% (inactive)
COc1cc(C=O)ccc1Oc1ccc([N+](=O)[O-])cc1[N+](=O)[O-] | 95.6% (inactive) | 99.9% (inactive) | 104% (inactive) | 94.2% (inactive) | 104% (inactive) | 78.8% (inactive) | 94.3% (inactive) | 88.4% (inactive) | 102% (inactive) | 108% (inactive)
O=C(Oc1ccc(CO[N+](=O)[O-])cc1)c1ccccc1 | -71.1% (active) | -96.5% (active) | -88.1% (active) | -86.5% (active) | -65.3% (active) | -88% (active) | -67.2% (active) | -9.66% (active) | -87.7% (active) | -74.2% (active)
N=C1/C(=C2\NC3C=CC=CC3S2)C(c2ccc(Cl)cc2)C2C(=O)N(c3ccccc3)C(=S)N12 (stereo not given) | 97.4% (inactive) | 91.6% (inactive) | 101% (inactive) | 105% (inactive) | 107% (inactive) | 102% (inactive) | 101% (inactive) | 100% (inactive) | 101% (inactive) | 113% (inactive)
COc1ccc2c(c1)CC[C@@H]1[C@@H]2CC[C@]2(C)C3C(=CCC4C(=O)N(c5ccccc5)C(=O)C43)C[C@@H]12 (stereo not given in full) | 84.4% (inactive) | 90.8% (inactive) | 103% (inactive) | 90.3% (inactive) | 93.7% (inactive) | 99.3% (inactive) | 80.1% (inactive) | 92.3% (inactive) | 87.7% (inactive) | 94.4% (inactive)
CC[C@H](C)[C@H](NC(=O)[C@@H](N)CCC(N)=O)C(=O)N[C@@H](Cc1ccc(O)cc1)C(=O)N[C@@H](CCCCN)C(=O)N[C@@H](CCCCN)C(=O)N[C@@H](Cc1ccc(O)cc1)C(=O)N[C@@H](CCCNC(=N)N)C(=O)N[C@H](C(=O)N[C@@H](Cc1c[nH]c2ccccc12)C(=O)N[C@@H](Cc1ccc(O)cc1)C(=O)N[C@@H](CCCNC(=N)N)C(=O)N[C@@H](CCCCN)C(=O)N[C@@H](C)C(=O)N[C@@H](Cc1c[nH]c2ccccc12)C(=O)N[C@@H](CCCCN)C(=O)N[C@H](C(=O)N[C@@H](CC(C)C)C(=O)NCC(=O)N[C@@H](CCCCN)C(=O)N[C@H](C(N)=O)C(C)C)C(C)C)[C@@H](C)O | -15.1% (active) | 53.4% (inactive) | 23% (inactive) | 13.3% (inactive) | -4.21% (active) | -21.2% (active) | 59.4% (inactive) | 38.7% (inactive) | -57.9% (active) | 0.119% (active)
COc1ccc(-c2ccc(-c3ccc(C(=N)N)cn3)o2)cc1Cl | 69.3% (inactive) | 81.4% (inactive) | 77.2% (inactive) | 67.5% (inactive) | 0.593% (active) | 36.4% (inactive) | 59.5% (inactive) | 21.2% (inactive) | -6.3% (active) | -72.6% (active)
CCOC(=O)N(O)c1ccc(/C=C/c2ccccc2)cc1 | 75.9% (inactive) and 51.3% (inactive) | -39.4% (active) | 79.6% (inactive) and 76.4% (inactive) | 66.5% (inactive) | 23.5% (inactive) and 22% (inactive) | 67.4% (inactive) | 67.5% (inactive) and 48.4% (inactive) | 44% (inactive) and 77.1% (inactive) | 70.3% (inactive) and 73.7% (inactive) | 88.5% (inactive) and 84.7% (inactive)
CCn1cc(C(=O)NN=C2CCCC2)c(=O)c2ccc(C)nc21 | 98.9% (inactive) | 82.9% (inactive) | 82.4% (inactive) | 93.3% (inactive) | 92.9% (inactive) | 90.6% (inactive) | 88.8% (inactive) | 90.3% (inactive) | 93.1% (inactive) | 104% (inactive)
CCOC(=O)c1nc2c3ccccc3cnn2c1C(=O)c1ccc(OC)cc1 | 84.4% (inactive) | 81.9% (inactive) | 101% (inactive) | 77.4% (inactive) | 103% (inactive) | 86.5% (inactive) | 95.2% (inactive) | 87.2% (inactive) | 102% (inactive) | 97.5% (inactive)
CCCCCC#CC1OC23CCCCC2C(C#N)(C(=N)O3)C1(C#N)C#N (stereo not given) | 101% (inactive) | 97.4% (inactive) | 98.3% (inactive) | 98.8% (inactive) | 99.8% (inactive) | 90.4% (inactive) | 77.5% (inactive) | 75.6% (inactive) | 91.4% (inactive) | 117% (inactive)
O=C1c2cc3c(cc2-c2c1c1ccc(Cl)cc1c(=O)n2CCCn1ccnc1)OCO3 | -38.2% (active) | 1.03% (active) | 10.5% (inactive) | 5.44% (active) | 2.4% (active) | -2.88% (active) | -26.1% (active) | 19.6% (inactive) | -40.9% (active) | 14.5% (inactive)
COc1ccc(S(=O)(=O)Nc2cc(Sc3cccc4cccnc34)c(O)c3ccccc23)cc1 | 23.7% (inactive) | 41.2% (inactive) | 29.9% (inactive) | 45.8% (inactive) | 4.45% (active) | 38.9% (inactive) | -39% (active) | 13.3% (inactive) | 28.5% (inactive) | -60.2% (active)
COc1ccccc1/C=C/C(=O)/C=C/c1ccccc1OC | -26% (active) and 24.7% (inactive) | -30.6% (active) | 30.6% (inactive) and 38.9% (inactive) | -22.7% (active) and -19.7% (active) | 2.27% (active) and -3.65% (active) | -10.9% (active) and 33.9% (inactive) | -84.5% (active) and -58.5% (active) | -13.8% (active) and -7.39% (active) | -56.9% (active) and -47.8% (active) | -73.7% (active) and -57.9% (active)
O=[N+]([O-])c1cc(C(F)(F)F)ccc1Sc1ccc(C(F)(F)F)cc1[N+](=O)[O-] | 63.1% (inactive) | 90.9% (inactive) | 112% (inactive) | 94.6% (inactive) | 74.4% (inactive) | 120% (inactive) | 77.9% (inactive) | 93.4% (inactive) | 103% (inactive) | 123% (inactive)
